The values below come from ChEMBL document CHEMBL3988442, “University of Dundee, Small-Polar-MMV Screening Library” (2021).

SMILES strings stand for the structures.

For the first assay, the target named is AMP-activated protein kinase, AMPK (Homo sapiens) (UniProt P54646+O43741+P54619+Q9UGJ0+Q9Y478+Q13131+Q9UGI9). As to the kind of experiment: AMP-dependent Kinase enzyme assay. An in vitro enzyme assay that detects ADP turnover that is directly proportional to AMPK activity. This uses naive AMPK that is activated during the assay with MK-8722. It is filed as functional. Details: scale not given: direction of the effect not stated beside the values. The following applies: 30 µM.
Take `COC(=O)N1C[C@H]2CC[C@@H]1CN(Cc1ccncc1)C2`: the Percent Effect came to 0.146%.

Regarding `COc1ccc(Cl)cc1CN(C)C(=O)CN1C(=O)CCC1C` (stereo not given), the Percent Effect worked out at 6.65%.

As to `CC(=O)Nc1cccc(-c2ccccc2CCN)c1`, the Percent Effect is 4.86%.

Take `O=C(C1CC1)N1CCc2c(ncnc2N2CCN3CCCC3C2)C1` (stereo not given): the Percent Effect was -5.38%.

In the case of `COc1ccc2ncn(Cc3ncc[nH]3)c(=O)c2c1`, the Percent Effect was -1.95%.

As for `NC1(c2nc(C(F)(F)F)cc(=O)[nH]2)CCCC1`, the Percent Effect is -4.13%.

Regarding `CS(=O)(=O)N1C[C@H]2CC[C@@H]1CN(Cc1ccncc1)C2`, the Percent Effect turned out to be 11.6%.

With `c1cnc(N2C[C@@H]3CC[C@H](C2)N(Cc2ccsc2)C3)nc1`, the Percent Effect was found to be 8.4%.

Consider `O=C(N1CCCC1)N1C[C@H]2CC[C@@H]1CN(Cc1ccncc1)C2`, for which the Percent Effect turned out to be 2.18%.

As to `Cc1ccc(NC(=O)CNC(C)Cc2ccsc2)cc1F` (stereo not given), the Percent Effect is -6.2%.

In the case of `O=C(c1ccnc(-n2cnnc2)c1)N1CCCC2(CCNC2)C1` (stereo not given), the Percent Effect was -3.71%.

`O=C(c1nc(=O)[nH]c2ccccc12)N1CCCC2(CCNC2)C1` (stereo not given): the Percent Effect came out at 1.4%.

Consider `CC(Cc1cccc(F)c1)NCc1cnc(N2CCN(C)CC2)nc1` (stereo not given), for which the Percent Effect stood at 8.49%.

In the case of `CCc1cccc(NC(=O)CCN2CC=C(c3cnn(C)c3)CC2)c1`, the Percent Effect came to 11.6%.

As to `CNC(=O)[C@@H]1CN(Cc2ccccc2)C[C@H]1C(=O)c1ccc(F)cc1`, the Percent Effect amounted to 12%.

With `CC(=O)Nc1ccc(-c2ccccc2CCN)cc1`, the Percent Effect was determined as 3.13%.

Turning to `O=C(c1cc2ccccc2[nH]c1=O)N1CCC2(CCCNC2)C1` (stereo not given), the Percent Effect was 16.8%.

For `CC(C)NC(=O)[C@H]1CN(Cc2ccccc2)C[C@@H]1C(=O)c1ccccc1`, the Percent Effect stood at 7.87%.

Turning to `CCc1cccc2c(CC(=O)N(C)CCN(C)C)c(C)[nH]c12`, the Percent Effect was 9.67%.

Consider `Cc1cc(Cl)ccc1C(=O)C1CCCN(Cc2cnc(N(C)C)s2)C1` (stereo not given), for which the Percent Effect is 3.99%.

For the molecule `Cc1cc(C(=O)NCC(=O)N2CCOCC2)nn1C(C)(C)C`, the Percent Effect is 8.45%.

For `CC1CN(C)CCN1C(=O)Cc1cc(Cl)c2c(c1)OCCO2` (stereo not given), the Percent Effect came out at 1.93%.

For the molecule `O=C1CC2(CCN(Cc3ccc(Cl)s3)C2)C(=O)N1` (stereo not given), the Percent Effect was 12.7%.

Consider `Cn1ncc2c(NC3CN4CCC3CC4)nc(-c3ccncc3)nc21` (stereo not given), for which the Percent Effect worked out at 5.93%.

The target in a further assay is T1, Arginase-2, mitochondrial (Homo sapiens) (UniProt P78540).
T1 sequence (whole entry): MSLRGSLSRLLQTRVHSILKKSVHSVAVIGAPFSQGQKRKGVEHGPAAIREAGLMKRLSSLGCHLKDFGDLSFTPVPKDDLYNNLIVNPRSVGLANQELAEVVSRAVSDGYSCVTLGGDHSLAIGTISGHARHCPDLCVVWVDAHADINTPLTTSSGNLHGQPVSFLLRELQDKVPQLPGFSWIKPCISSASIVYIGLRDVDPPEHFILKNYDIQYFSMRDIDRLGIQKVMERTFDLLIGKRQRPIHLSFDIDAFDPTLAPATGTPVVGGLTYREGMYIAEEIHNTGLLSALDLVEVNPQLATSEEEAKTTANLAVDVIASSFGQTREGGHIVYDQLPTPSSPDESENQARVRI
As to the kind of experiment: in vitro enzyme assay to detect the production of urea directly proportional to the activity of Arginase II. It is filed as functional. Details: scale not given: in the data most compounds retested in dose-response had high values. The following applies: 30 µM.
On to `c1ccc(O[C@H]2CO[C@@]3(CCCN(Cc4nccs4)C3)C2)nc1`, for which the Percent Effect was -0.54%.

On to `Cc1nc(NCC2CC2)nc2c1COCC21CCNC1` (stereo not given), for which the Percent Effect was found to be 8.11%.

Regarding `O=C(NCc1ccccn1)[C@]12COC[C@H]1CN(Cc1ccsc1)C2`, the Percent Effect worked out at 5.95%.

As to `CSc1ccc(C2SCC(=O)Nc3c2c(=O)[nH]n3C2CCOCC2)cc1` (stereo not given), the Percent Effect came to 8.11%.

Regarding `O=C1CSC(c2ccccc2)c2c(n(C3CCOCC3)[nH]c2=O)N1` (stereo not given), the Percent Effect was found to be 5.95%.

As to `O=C1CSC(c2ccsc2)c2c(n(C3CCCC3)[nH]c2=O)N1` (stereo not given), the Percent Effect came out at 4.87%.

On to `O=C1CSC(c2ccc(O)cc2)c2c(n(C3CCOCC3)[nH]c2=O)N1` (stereo not given), for which the Percent Effect was 11.3%.

`CN(Cc1ccco1)[C@@H]1CN(Cc2cccnc2)[C@@H]2CCCO[C@H]12`: the Percent Effect was determined as 2.7%.

As to `c1ccc(O[C@@H]2CO[C@@]3(CCCN(CC4CCOCC4)C3)C2)nc1`, the Percent Effect was 8.11%.

Regarding `Cn1cc(C2SCC(=O)Nc3c2c(=O)[nH]n3C2CCOCC2)cn1` (stereo not given), the Percent Effect was 0.54%.

In the case of `O=C1CSC(c2ccc(Cl)cc2Cl)c2c(n(C3CCOCC3)[nH]c2=O)N1` (stereo not given), the Percent Effect turned out to be 8.11%.

On to `O=C1CSC(c2ccc(F)c(Cl)c2)c2c(n(C3CCOCC3)[nH]c2=O)N1` (stereo not given), for which the Percent Effect was -0.54%.

As for `c1ccc(CN2CCC3(CC2)CCN(Cc2cccnc2)C3)nc1`, the Percent Effect worked out at 8.11%.

Regarding `CN(Cc1cncnc1)[C@H]1CN(Cc2ccco2)[C@@H]2CCCO[C@@H]21`, the Percent Effect turned out to be 4.87%.

Regarding `O=C1CSC(c2cccnc2)c2c(n(C3CCOCC3)[nH]c2=O)N1` (stereo not given), the Percent Effect was 7.03%.

For `O=C1CSC(c2ccncc2)c2c(n(C3CCOCC3)[nH]c2=O)N1` (stereo not given), the Percent Effect is 9.19%.
